Our source for the z-score values is PubChem BioAssay.

Activity calls are given as the source filed them.

This assay can be described thus: ATP-based viability of Huh7 replicon cells – cell-based, CellTiter-Glo luminescence, basal, 48 h, cytotoxicity control for HCV replication inhibitor project, primary screen (AID 1143).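 Note: Huh7 hepatoma cells carrying a hepatitis C replication reporter with no stimulus; test concentration not given here.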 The note with it: higher = more signal, called active from +8 up or from −8 down. In general terms: In antiviral work, replicon cells carry a viral genome segment that copies itself.
On to `COCCCNC(=O)[C@@]1(c2ccc([N+](=O)[O-])cc2)CC(=O)N(CC23CC4CC(CC(C4)C2)C3)[C@@H]1c1ccc(CO)cc1I`, for which the z-score is -5.26 (inactive).
Turning to `COc1ccc(C#Cc2ccc3c(c2)[C@]2(C(=O)N3)[C@H](C(=O)N3CCCCCCC3)[C@H]3C(=O)O[C@H](c4ccccc4)[C@H](c4ccccc4)N3[C@@H]2c2ccc(O)cc2)cc1`, the z-score was -0.71 (inactive).
The result for `C=C(/C(=C/C[C@H](OC(=O)c1ccncc1)c1cccc(OCCO)c1)c1cnc2ccccc2c1)C(C)C` reads -7.81 (inactive); that for `CCCCCCCCCCC(O)C1C=CC2C(=O)N(C)C(=O)C2N1Nc1cc(OC)c(OC)c(OC)c1` (stereo not given), -2.56 (inactive); that for `Nc1cc(Br)ccc1C(=O)O`, 0.389 (inactive).
As to `CN(C)C(=O)[C@]1(CCS(=O)(=O)c2ccccc2)N=C(c2ccc(OCCCO)cc2)O[C@@H]1c1ccccc1`, the z-score is -2.87 (inactive).
For the compound `O=C1N(CCS(=O)(=O)c2ccccc2)Cc2ccccc2[C@@H]2OC(c3ccc(OCCCO)cc3)=N[C@]12CCS(=O)(=O)c1ccccc1`, the z-score was -1.5 (inactive).
Turning to `COc1ccc([Si](C)(C)[C@H]2[C@H](CC(=O)N3Cc4ccccc4C[C@H]3CO)O[C@@]3(C(=O)N(Cc4ccc(N5C(=O)c6cccc7cccc5c67)cc4)c4ccccc43)[C@@H]2C)cc1`, the z-score is -4.09 (inactive).
The result for `COCC1=C2[C@@H](CCc3ccccc3)OB(O)C[C@@H]2[C@@H]2C(=O)N(C)C(=O)[C@@H]2C1` reads 0.0876 (inactive); that for `CC(C)OC(=O)CC(=O)CC(O)c1ccc([N+](=O)[O-])cc1` (stereo not given), -0.824 (inactive).
